The target in assay [1] is Lysosomal acid glucosylceramidase (Homo sapiens) (UniProt P04062). The experiment in a line: Glucocerebrosidase-p2 (AID 348; in the data active means potency below about 10 µM; further: potency means the concentration at half of the fitted maximal effect). Particulars: purified GBA, blue fluorogenic substrate, 40 min. The gist of the method:
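Normal human glucocerebrosidase (0.2 nM) with blue fluorogenic substrate (80 uM final) in citrate/phosphate pH 5.9 with 10mM sodium taurocholate, 0.01% tween-20; 40 min RT, NaOH/glycine stop; fluorescence Ex 365/Em 440; AC50 from a titration from 0.6 nM upwards.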

Assay [2] in a line: AP1 Signaling Pathway (AID 357).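 Further: ME-180 reporter cells stimulated with EGF at its EC50 level; on the % scale 0 is the no-effect control and ±100 the full control effect.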 The note with it: ME-180 AP-1-bla reporter, EGF-induced, beta-lactamase ratio, 5 h; at 7.69 µM (top of the series) unless noted. In outline:
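Read-out was the 460nm/530nm emission ratio (excitation 405nm) after CCF4 loading for 2.5 hours at room temperature. Cells carried an AP-1-driven beta-lactamase reporter, were stimulated with EC50 EGF plus compound for 5 hours, and AC50 values came from titrations.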

Assay [3] is described as follows: NFAT Signaling Pathway (AID 444).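 Further: carbachol stimulus at about its EC50 of 1 µM final; on the % scale 0 is the no-effect control and ±100 the full control effect.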 The note with it: Jurkat NFAT-bla M1, carbachol, beta-lactamase ratio, 5 h; at 7.69 µM (top of the series) unless noted. The gist of the method:
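Jurkat cells carrying an NFAT-driven β-lactamase reporter and co-transfected muscarinic M1 receptor were treated with compound plus carbachol (1 uM final, an EC50 level) for 5 h at 37 °C. CCF4 loading followed for 1 h at RT; 460/530 nm ratio gave %activity.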

A short description of assay [4]: Stat Signaling Pathway (AID 446).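 Further: ME-180 cervical cancer cells given 40 pM IL-6 alongside compound; SIE-controlled beta-lactamase reporter measured as 460/530 nm FRET emission ratio; on the % scale 0 is the no-effect control and ±100 the full control effect.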 The note with it: ME-180 (cervical carcinoma) SIE beta-lactamase reporter, IL-6 stimulated, 5 h; at 7.69 µM (top of the series) unless noted. In outline:
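Overnight-plated ME-180 cells bearing a STAT Inducible Element beta-lactamase reporter; 5 h co-exposure to compound and 40 pM IL-6; values normalized to 300 pM IL-6 and 125 nM JAK inhibitor controls.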

In assay [5] the target is Glucocorticoid receptor (Homo sapiens) (UniProt P04150). The experiment in a line: GR-GFP Redistribution (AID 450;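 active means compounds whose dose series gives a full or clear partial fitted curve of increased nuclear translocation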; further: potency means the concentration at half of the fitted maximal effect). Particulars: U2OS GR-GFP nuclear translocation, laser cytometry, 2 h.
Glucocorticoid receptor (Homo sapiens), sequence (P04150 whole entry, looked up, the tested form may be a part): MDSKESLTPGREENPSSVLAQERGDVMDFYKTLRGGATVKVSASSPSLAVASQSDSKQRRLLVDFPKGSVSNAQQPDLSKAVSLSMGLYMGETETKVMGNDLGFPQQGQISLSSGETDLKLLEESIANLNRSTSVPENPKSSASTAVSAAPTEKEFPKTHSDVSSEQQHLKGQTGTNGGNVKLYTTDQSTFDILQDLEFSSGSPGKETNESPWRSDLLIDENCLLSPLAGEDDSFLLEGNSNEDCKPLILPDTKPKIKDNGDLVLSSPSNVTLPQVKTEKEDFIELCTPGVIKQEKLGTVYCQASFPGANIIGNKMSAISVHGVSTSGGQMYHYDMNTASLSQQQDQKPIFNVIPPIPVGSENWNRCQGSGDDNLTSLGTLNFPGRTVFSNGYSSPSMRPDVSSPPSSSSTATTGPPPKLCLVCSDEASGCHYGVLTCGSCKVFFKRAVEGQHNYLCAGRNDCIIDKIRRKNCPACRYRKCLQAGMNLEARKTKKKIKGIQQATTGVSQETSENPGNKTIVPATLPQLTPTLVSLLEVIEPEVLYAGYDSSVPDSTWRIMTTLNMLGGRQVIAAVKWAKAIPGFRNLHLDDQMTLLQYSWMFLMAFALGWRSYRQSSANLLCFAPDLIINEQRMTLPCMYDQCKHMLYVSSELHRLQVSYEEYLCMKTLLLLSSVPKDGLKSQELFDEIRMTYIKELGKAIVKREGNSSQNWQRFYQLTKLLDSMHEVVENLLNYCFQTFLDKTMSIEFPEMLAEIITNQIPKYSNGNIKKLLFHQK
The target is the same in assay [6]. The experiment in a line: GR-EFC Redistribution (AID 451; calls by dose curve; further: potency means the concentration at half of the fitted maximal effect). The note with it: CHO-K1 GR-EFC translocation, beta-gal luminescence, 2 h. In outline: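 CHO-K1 cells stably expressing nuclear-localized β-gal enzyme acceptor and GR fused C-terminally to the enzyme donor fragment; ligand-driven nuclear translocation restores β-gal by complementation. Compounds titrated up to 46 uM final, 2 h at 37 °C; luminescence read.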

The target of assay [7] is Mitogen-activated protein kinase 10 (Mus musculus) (UniProt Q61831). The experiment in a line: JNK3 AlphaScreen Assay (AID 530).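 Further: kinase came from lysate of stimulated human HepG2 cells; signal reports phosphorylation of biotinylated GST-cJun 1-79 at Ser73 with 10 µM ATP; on the % scale 0 is the no-effect control and ±100 the full control effect.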 The note with it: JNK3 lysate, c-Jun phosphorylation; series mostly up to 57.1 µM. The gist of the method:
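Phosphorylation of biotinylated GST-cJun(1-79) at Ser73 is measured by AlphaScreen proximity luminescence. Enzyme is JNK3 in HepG2 lysates activated with interleukin-1beta and tumor necrosis factor alpha; ATP is 10 uM final.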
On the technique in general: Alpha assays give light when donor and acceptor beads are brought close together.

The target in assay [8] is 3',5'-cyclic-AMP phosphodiesterase 4B (Homo sapiens) (UniProt Q07343). The experiment in a line: qHTS Assay for Inhibitors of PDE-IV (AID 607; active means well fitted activation curve with a large enough effect in the main read-out, with a control signal flat, not every such curve was filed as active; further: % of control where 0% means no effect). The note with it: HEK293 ACTOne CNG channel cells, membrane potential fluorescence; series mostly up to 22.9 µM. In outline: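 Live HEK293 cells with a modified cyclic nucleotide-gated (CNG) channel report intracellular cAMP via membrane-potential dye fluorescence (ex 535/em 590 nm). Endogenous PDE-IV was targeted. Compounds were tested at up to 22.9 uM final; RO 20-1724 100 uM served as control.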
3',5'-cyclic-AMP phosphodiesterase 4B (Homo sapiens), sequence (Q07343 whole entry, looked up): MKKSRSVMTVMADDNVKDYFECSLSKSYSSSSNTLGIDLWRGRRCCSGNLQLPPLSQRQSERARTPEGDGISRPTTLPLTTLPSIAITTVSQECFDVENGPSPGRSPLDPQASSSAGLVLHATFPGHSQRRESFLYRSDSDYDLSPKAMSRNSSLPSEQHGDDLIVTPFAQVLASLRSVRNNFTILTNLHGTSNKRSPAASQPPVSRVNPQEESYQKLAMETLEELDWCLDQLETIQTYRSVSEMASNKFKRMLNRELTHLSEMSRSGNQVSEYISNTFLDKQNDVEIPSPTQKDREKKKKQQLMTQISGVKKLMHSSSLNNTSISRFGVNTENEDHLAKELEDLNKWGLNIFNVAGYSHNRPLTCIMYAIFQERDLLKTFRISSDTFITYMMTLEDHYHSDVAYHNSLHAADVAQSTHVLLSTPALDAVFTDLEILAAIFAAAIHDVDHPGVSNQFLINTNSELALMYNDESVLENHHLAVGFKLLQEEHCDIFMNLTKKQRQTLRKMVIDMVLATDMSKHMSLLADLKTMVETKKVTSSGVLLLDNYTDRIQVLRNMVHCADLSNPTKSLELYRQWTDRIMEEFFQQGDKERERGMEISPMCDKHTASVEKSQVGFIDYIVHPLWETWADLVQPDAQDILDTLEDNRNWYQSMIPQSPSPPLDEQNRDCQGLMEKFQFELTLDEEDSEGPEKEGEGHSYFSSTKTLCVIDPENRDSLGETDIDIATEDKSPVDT

The nature of assay [9]: qHTS Assay for Lipid Storage Modulators (AID 1519; calls by dose curve). Particulars: Drosophila S3 cells, BODIPY lipid droplet/cell ratio, laser cytometry, cells loaded with oleic acid; for activity change, negative = inhibition: at 57.5 µM (top of the series). In outline:
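Cells seeded at 5,000 per well were treated with compounds over a concentration series and loaded with oleic acid (400 uM, as added). Lipid droplet fluorescence (488 nm excitation, 500-530 nm channel) was read by laser-scanning cytometry and normalized to 20 uM Triacsin C.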

In assay [10] the target is Dual specificity protein kinase CLK4 (Homo sapiens) (UniProt Q9HAZ1). The experiment in a line: qHTS Assay for Inhibitors of CDC-like Kinase 4 (ADP-FP Assay) (AID 1795; active means well fitted curve in the direction sought with a large enough effect; an effect the other way counts as inactive or inconclusive;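 further: recombinant human CLK4 phosphorylating RS repeat peptide at 1 µM ATP; on the % scale 0 is the no-effect control and ±100 the full control effect; nearly all actives have a fitted effect of over 60% in size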). The note with it: Transcreener ADP fluorescence polarization; series mostly up to 50 µM. In outline:
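Inhibition of ADP formation by 6.25 nM Clk4 is measured using 1 uM ATP and 100 uM RS repeat peptide over one hour. Produced ADP displaces a fluorescent tracer from antibody, lowering polarization.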

The target in assay [11] is Ubiquitin carboxyl-terminal hydrolase 1 (Homo sapiens) (UniProt O94782). The experiment in a line: Inhibitors of USP1/UAF1: Pilot qHTS (AID 504865; active means well fitted curve in the direction sought with a large enough effect; an effect the other way counts as inactive or inconclusive;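 further: rhodamine fluorescence freed from ubiquitin-rhodamine substrate followed over time; top concentration of the series differs between compounds; on the % scale 0 is the no-effect control and ±100 the full control effect; nearly all actives have a fitted effect of over 35% in size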). The note with it: purified USP1/UAF1, Ub-rhodamine cleavage fluorescence; series mostly up to 54.9 µM. The gist of the method:
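Kinetic fluorescence assay: 1nM USP1/UAF1, 15 min compound preincubation, then 150nM Ub-Rho; 480/540 nm.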

The nature of assay [12]: Primary qHTS for small molecule stabilizers of the endoplasmic reticulum resident proteome: Secreted ER Calcium Modulated Protein (SERCaMP) assay (AID 1508630; active means well fitted curve in the direction sought with a large enough effect; an effect the other way counts as inactive or inconclusive; further: on the % scale 0 is the no-effect control and ±100 the full control effect). Particulars: SH-SY5Y GLuc-SERCaMP (Gaussia luciferase released on ER calcium loss) secretion, thapsigargin, luminescence; series mostly up to 38.4 µM. The gist of the method: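 The SH-SY5Y reporter protocol was run at 3 concentrations up to 38.3 uM (primary) or 11 concentrations (follow-up): 16 h compound, 100 nM thapsigargin for 4 h, then extracellular luciferase luminescence.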

The target of assay [13] is Cytochrome P450 1A2 (Homo sapiens) (UniProt P05177). The experiment in a line: p450-cyp1a2 (AID 410; calls by dose curve; further: potency means the concentration at half of the fitted maximal effect). The note with it: recombinant CYP1A2, luciferin-ME demethylation, luminescence; series mostly up to 57 µM. The gist of the method:
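Luminescent demethylation readout: Luciferin-ME (100uM, equal to Km) turned over by 20nM CYP1A2 for 60 min at room temperature after NADPH regeneration addition, following 10 min compound preincubation. Normalization used 57 uM furafylline as full inhibition.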

For assay [14], the target named is Cytochrome P450 3A4 (Homo sapiens) (UniProt P08684). The experiment in a line: qHTS Assay for Activators of Cytochrome P450 3A4 (AID 885; active means well fitted curve in the direction sought with a large enough effect; an effect the other way counts as inactive or inconclusive; further: nearly all actives have a fitted effect of over 65% in size). The note with it: recombinant CYP3A4, Luciferin-PPXE luminescence, 60 min; series mostly up to 57.1 µM. The gist of the method: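 Using 20nM recombinant human CYP3A4 in potassium phosphate (200mM), substrate Luciferin-PPXE at 25uM, luminescent luciferin detection followed a 60-min RT NADPH reaction; data scaled to 57 uM ketoconazole.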
Cytochrome P450 3A4 (Homo sapiens), sequence (P08684 whole entry, looked up): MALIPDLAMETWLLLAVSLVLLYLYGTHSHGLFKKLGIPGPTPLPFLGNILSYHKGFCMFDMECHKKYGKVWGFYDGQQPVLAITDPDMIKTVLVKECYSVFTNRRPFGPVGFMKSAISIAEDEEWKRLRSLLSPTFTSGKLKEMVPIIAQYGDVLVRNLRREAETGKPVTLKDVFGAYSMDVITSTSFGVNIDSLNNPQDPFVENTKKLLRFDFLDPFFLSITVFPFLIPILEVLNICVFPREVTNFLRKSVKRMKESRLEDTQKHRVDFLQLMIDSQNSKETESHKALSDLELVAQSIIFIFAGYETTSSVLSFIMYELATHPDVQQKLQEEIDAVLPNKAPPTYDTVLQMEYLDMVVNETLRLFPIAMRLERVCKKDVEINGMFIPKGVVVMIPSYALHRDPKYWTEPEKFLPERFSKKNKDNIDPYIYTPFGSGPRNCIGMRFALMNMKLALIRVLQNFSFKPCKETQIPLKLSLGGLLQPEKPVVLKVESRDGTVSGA

The target of assay [15] is Cytochrome P450 2C19 (Homo sapiens) (UniProt P33261). The experiment in a line: qHTS Assay for Inhibitors and Substrates of Cytochrome P450 2C19 (AID 899; active means well fitted curve in the direction sought with a large enough effect; an effect the other way counts as inactive or inconclusive; further: potency means the concentration at half of the fitted maximal effect; nearly all actives have a fitted effect of over 60% in size). Particulars: recombinant CYP2C19, luciferin-H EGE luminescence; series mostly up to 57.1 µM. The gist of the method: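 In 50mM KPO4, the reaction held 5nM enzyme and KM-level (10uM) Luciferin-H EGE; it ran 60 min at 37C after NADPH regeneration and a 10 min compound preincubation. Luminescence values were scaled to 57uM ketoconazole as complete inhibition.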
Cytochrome P450 2C19 (Homo sapiens), sequence (P33261 whole entry, looked up): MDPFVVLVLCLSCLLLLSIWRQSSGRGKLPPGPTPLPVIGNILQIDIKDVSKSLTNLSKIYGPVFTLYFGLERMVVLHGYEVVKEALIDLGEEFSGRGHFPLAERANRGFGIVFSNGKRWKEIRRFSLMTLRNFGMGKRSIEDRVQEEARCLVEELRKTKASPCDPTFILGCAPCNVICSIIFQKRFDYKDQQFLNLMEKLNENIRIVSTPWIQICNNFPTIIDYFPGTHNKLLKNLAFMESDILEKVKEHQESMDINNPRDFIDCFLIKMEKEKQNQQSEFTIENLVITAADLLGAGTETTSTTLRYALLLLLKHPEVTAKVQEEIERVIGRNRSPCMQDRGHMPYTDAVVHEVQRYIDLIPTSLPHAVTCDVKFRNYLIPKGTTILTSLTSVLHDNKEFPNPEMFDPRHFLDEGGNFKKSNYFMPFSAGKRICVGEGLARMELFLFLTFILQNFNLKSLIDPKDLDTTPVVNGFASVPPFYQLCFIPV

Assay [16] addresses Cytochrome P450 3A4 (Homo sapiens) (UniProt P08684). The experiment in a line: qHTS Assay for Inhibitors and Substrates of Cytochrome P450 3A4 (AID 884; active means well fitted curve in the direction sought with a large enough effect; an effect the other way counts as inactive or inconclusive; further: potency means the concentration at half of the fitted maximal effect; nearly all actives have a fitted effect of over 50% in size). Particulars: recombinant CYP3A4, Luciferin-PPXE luminescence; series mostly up to 57.1 µM. The gist of the method: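 Luminescent readout of luciferin produced by CYP3A4 (20 nM) dealkylation of Luciferin-PPXE, 25 uM (its KM). NADPH-driven reaction ran 60 min at RT after 10 min compound preincubation; data scaled to 57 uM ketoconazole as 100% inhibition.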
A general note: qHTS replaces the single test concentration by a dilution series.

The mark [17] stands for this setting: measured here: cell count channel max response.
Where [18] appears, read: measured here: lipid channel max response.

The structures appear in SMILES notation. Inconclusive results are not listed. Activity calls are given as the source filed them. Unless noted, the call rests on the fitted dose curve; in most records, active means well fitted curve in either direction with a large enough effect (not every such curve was filed as active); inconclusive means small, poorly fitted or top-dose-only effect, or another doubt; inactive means flat fitted curve, though single readings scatter.

Ubiquitin carboxyl-terminal hydrolase 1 (Homo sapiens), sequence (O94782 whole entry, looked up): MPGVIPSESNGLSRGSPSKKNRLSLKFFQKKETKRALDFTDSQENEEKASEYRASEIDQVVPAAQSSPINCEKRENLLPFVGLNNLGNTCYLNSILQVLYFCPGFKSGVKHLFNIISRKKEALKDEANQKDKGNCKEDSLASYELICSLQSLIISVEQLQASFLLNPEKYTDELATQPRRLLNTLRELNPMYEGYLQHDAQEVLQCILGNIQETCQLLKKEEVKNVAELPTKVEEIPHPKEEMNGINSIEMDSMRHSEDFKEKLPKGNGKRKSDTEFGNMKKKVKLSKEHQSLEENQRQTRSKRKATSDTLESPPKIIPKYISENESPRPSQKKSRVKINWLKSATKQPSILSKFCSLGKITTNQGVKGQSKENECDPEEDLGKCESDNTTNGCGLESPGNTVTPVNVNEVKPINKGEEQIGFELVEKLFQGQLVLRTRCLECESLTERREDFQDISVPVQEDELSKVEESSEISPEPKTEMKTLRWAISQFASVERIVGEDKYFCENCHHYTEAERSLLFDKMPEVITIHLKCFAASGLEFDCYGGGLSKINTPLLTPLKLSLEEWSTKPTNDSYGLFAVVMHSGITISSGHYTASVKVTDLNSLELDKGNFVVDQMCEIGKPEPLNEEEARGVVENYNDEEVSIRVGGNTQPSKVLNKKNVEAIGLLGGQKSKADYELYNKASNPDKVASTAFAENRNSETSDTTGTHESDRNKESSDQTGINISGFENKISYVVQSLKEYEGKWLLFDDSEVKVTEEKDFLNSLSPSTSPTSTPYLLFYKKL
Lysosomal acid glucosylceramidase (Homo sapiens), sequence (P04062 whole entry, looked up): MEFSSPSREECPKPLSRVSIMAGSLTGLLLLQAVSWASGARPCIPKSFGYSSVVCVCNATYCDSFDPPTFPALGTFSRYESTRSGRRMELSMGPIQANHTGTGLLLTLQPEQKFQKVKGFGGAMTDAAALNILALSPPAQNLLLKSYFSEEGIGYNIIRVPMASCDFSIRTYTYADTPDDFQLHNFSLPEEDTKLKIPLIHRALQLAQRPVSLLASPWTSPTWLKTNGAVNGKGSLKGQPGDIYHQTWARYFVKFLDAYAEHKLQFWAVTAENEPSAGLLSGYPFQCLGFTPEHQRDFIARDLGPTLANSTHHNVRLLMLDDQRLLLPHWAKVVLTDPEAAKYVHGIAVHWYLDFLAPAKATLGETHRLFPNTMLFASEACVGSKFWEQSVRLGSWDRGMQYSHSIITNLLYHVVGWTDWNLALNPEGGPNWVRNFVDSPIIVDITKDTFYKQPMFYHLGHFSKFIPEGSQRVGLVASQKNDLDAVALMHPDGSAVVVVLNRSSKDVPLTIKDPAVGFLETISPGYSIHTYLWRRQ
Cytochrome P450 1A2 (Homo sapiens), sequence (P05177 whole entry, looked up): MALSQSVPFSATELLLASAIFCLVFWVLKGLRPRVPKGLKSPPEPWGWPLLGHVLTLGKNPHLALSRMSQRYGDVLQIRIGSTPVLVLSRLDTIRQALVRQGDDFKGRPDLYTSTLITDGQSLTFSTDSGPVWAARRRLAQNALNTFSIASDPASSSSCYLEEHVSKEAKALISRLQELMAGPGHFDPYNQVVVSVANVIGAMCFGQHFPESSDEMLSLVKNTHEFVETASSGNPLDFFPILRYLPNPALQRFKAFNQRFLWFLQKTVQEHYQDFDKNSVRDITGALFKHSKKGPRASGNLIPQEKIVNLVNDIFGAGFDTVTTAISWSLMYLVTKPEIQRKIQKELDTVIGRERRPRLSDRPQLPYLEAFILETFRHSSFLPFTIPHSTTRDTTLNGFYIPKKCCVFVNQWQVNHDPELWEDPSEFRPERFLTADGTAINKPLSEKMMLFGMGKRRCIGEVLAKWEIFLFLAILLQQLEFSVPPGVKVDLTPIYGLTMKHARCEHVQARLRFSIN
Dual specificity protein kinase CLK4 (Homo sapiens), sequence (Q9HAZ1 whole entry, looked up): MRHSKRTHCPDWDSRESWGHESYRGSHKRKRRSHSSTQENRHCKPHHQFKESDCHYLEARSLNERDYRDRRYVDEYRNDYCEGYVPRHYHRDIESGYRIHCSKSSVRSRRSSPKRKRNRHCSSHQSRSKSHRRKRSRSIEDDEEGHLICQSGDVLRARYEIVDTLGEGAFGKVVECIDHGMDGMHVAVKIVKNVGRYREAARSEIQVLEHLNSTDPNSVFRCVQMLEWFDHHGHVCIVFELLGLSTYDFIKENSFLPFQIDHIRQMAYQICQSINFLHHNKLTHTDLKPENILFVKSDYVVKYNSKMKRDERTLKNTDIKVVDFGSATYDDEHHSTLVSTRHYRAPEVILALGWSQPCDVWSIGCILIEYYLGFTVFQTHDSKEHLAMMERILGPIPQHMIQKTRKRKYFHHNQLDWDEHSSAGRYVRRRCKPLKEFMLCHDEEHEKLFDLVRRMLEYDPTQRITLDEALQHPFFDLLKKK

Take `COc1ccccc1-c1ccc2ncnc(NC3CCNCC3)c2c1`: the values for the Potency in assay [1], in assay [5] and in assay [6] were > 11.4 µM (inactive), > 46 µM (inactive) and > 46 µM (inactive), respectively. The activity change, negative = inhibition in assay [2] is 2.47% (inactive); in [3] it was 5.17% (inactive); in assay [9], 4.79% (inactive). Further, the activity, negative = inhibition in [4] was 3.74% (inactive). Further, the compound was classed as inactive in assay [7]. Also, the Potency result in assay [8], in assay [10], in assay [11] and in [12] was “inactive” throughout. Moreover, the max response was determined as 10.6% in assay [9] (setting [17]) and 12.3% in assay [9] (setting [18]).
For the compound `N#Cc1cccc(-c2cc(NCc3ccccc3)ncn2)c1`, the Potency is > 11.4 µM (inactive) in assay [1], 1 µM (active) in [13], > 46 µM (inactive) in assay [5] and > 46 µM (inactive) in assay [6]. Further, the activity change, negative = inhibition is -7.27% (inactive) in assay [2], 17.5% (inactive) in assay [3] and 6.18% (inactive) in [9]. In addition, the activity, negative = inhibition in assay [4] was 4.28% (inactive). Further, the compound was classed as inactive in assay [7]. For the same compound, the max response in [9] (setting [17]) is 26.4%; in assay [9] (setting [18]), 32.1%. The Potency entry in [11] and in [12] was “inactive” throughout.
On to `CN(Cc1ccco1)c1ncnc2ccc(-c3ccccc3C(F)(F)F)cc12`, for which the Potency in assay [1] was > 11.4 µM (inactive); in assay [13] it was 5.01 µM (active); in assay [5], > 46 µM (inactive); in assay [6], > 46 µM (inactive); in assay [15], 3.16 µM (active). In addition, the activity change, negative = inhibition in assay [2] was 4.42% (inactive); in assay [3], -18.5% (inactive); in assay [9], -0.853% (inactive). Moreover, in [4], the activity, negative = inhibition is -19.3% (inactive). In addition, the compound was classed as inactive in [7]. Also, the Potency entry in assay [14], in [10], in assay [11] and in [12] was “inactive” in each case. The results for the max response in assay [9] (setting [17]) and in assay [9] (setting [18]) were 20.9% and 18.1%, respectively.
On to `COc1ccc(-n2c(=O)cnc3cnc(N4CCN(C)CC4)nc32)cc1`, for which the Potency in assay [1] is > 11.4 µM (inactive); in assay [5] it was > 9.22 µM (inactive); in assay [6], > 46 µM (inactive). The activity change, negative = inhibition in assay [2] was -6.82% (inactive); in [3], -9.46% (inactive); in assay [9], 2.82% (inactive). Also, in assay [4], the activity, negative = inhibition is 2.91% (inactive). The compound was classed as inactive in [7]. Also, the Potency result in [8], in [10], in assay [11] and in [12] was “inactive” in each case. Also, the results for the max response in assay [9] (setting [17]) and in assay [9] (setting [18]) were 18.4% and 19.5%, respectively.
In the case of `N#Cc1cccc(-c2cncnc2NCc2cccs2)c1`, the Potency is > 11.4 µM (inactive) in assay [1]; 1.58 µM (active) in [13]; > 46 µM (inactive) in [5]; > 46 µM (inactive) in [6]; 1.26 µM (active) in [16]; 7.94 µM (active) in assay [15]. Also, the results for the activity change, negative = inhibition in assay [2], in assay [3] and in assay [9] were -2.15% (inactive), -0.972% (inactive) and 6.17% (inactive), respectively. Besides, the activity, negative = inhibition in [4] was 3.27% (inactive). In addition, the outcome in [7] was inactive. Moreover, the Potency result in assay [14], in assay [10], in assay [11] and in [12] was “inactive” in each case. Also, the max response in [9] (setting [17]) is 15.7%; in assay [9] (setting [18]), 18.5%.
As for `CN(C)c1ccc(-c2nc(NCCN3CCOCC3)c3ccccc3n2)cc1`, the results for the activity change, negative = inhibition in [2], in assay [3] and in [9] were 1.67% (inactive), -21.3% (inactive) and 3.01% (inactive), respectively. Moreover, the Potency was 7.94 µM (active) in assay [13] and > 46 µM (inactive) in [6]. Further, the compound was called inactive in [7]. Moreover, the Potency entry in [8], in [14], in assay [10], in [11] and in [12] was “inactive” in each case. Further, the max response came to 9.82% in [9] (setting [17]) and 10.9% in assay [9] (setting [18]).

The record behind these values is PubChem BioAssay (NCATS).
